This is an account of results in PubChem BioAssay (Tox21).

Experiment [1] is described as follows: qHTS assay for small molecule agonists of the p53 signaling pathway - cell viability (AID 651633; calls by dose curve; also: nearly all actives have a fitted effect of over 30% in size; also: potency is read from the fitted curve at half-maximal effect). A digest of the protocol:
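Viability counter-read: CellTiter-Glo luminescence (30 min, room temperature) in the same p53RE-bla plates. These plates had been exposed to compounds for 16 h at 37 C.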

The nature of experiment [2]: qHTS assay to test for compound auto fluorescence at 460 nm (blue) in HEK293 cells (AID 720678). A digest of the protocol: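 Blue-channel (Ex/Em 405/460 nm) intensity measured in HEK293 cultures after overnight compound exposure at 37C; signal expressed relative to triamterene. Cells plated 2,000 per well in 10% dialyzed FBS medium and allowed 4-5 hr to attach.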
Experiment [3] can be described thus: qHTS assay to test for compound auto fluorescence at 460 nm (blue) in HepG2 cells (AID 720687). A digest of the protocol:
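Blue-channel autofluorescence (Ex/Em 405/460 nm, triamterene-equivalent) was measured after 1 hr compound exposure at 37 C, 5% CO2. Cells were HepG2, plated overnight at 37 C in MEM plus 10% FBS.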
For orientation: Quantitative high-throughput screening tests each substance at several concentrations.

Experiment [4] is described as follows: qHTS assay for identifying genotoxic compounds that show differential cytotoxicity against isogenic chicken DT40 cell lines with known DNA damage response pathways - wild type cell line (AID 743012). Also: nearly all actives have a fitted effect of over 60% in size. Also: potency is read from the fitted curve at half-maximal effect. The method in brief:
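Viability by ATP luminescence (CellTiter-Glo, 30 min RT) after 40 h compound treatment at 37 C/5% CO2, using 300 parental DNA repair-proficient DT40 cells per well.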

Experiment [5] is described as follows: qHTS assay for identifying genotoxic compounds that show differential cytotoxicity against isogenic chicken DT40 cell lines with known DNA damage response pathways - Rev3 mutant cell line (AID 743014). Also: nearly all actives have a fitted effect of over 55% in size. Also: potency is read from the fitted curve at half-maximal effect.
Experiment [6] can be described thus: qHTS assay to identify small molecule antagonists of the androgen receptor (AR) signaling pathway - cell viability counter screen (AID 743033; also: nearly all actives have a fitted effect of over 45% in size).
A short description of experiment [7]: qHTS assay to identify small molecule antagonists of the thyroid receptor (TR) signaling pathway - cell viability counter screen (AID 743064). Also: nearly all actives have a fitted effect of over 50% in size. Also: potency is read from the fitted curve at half-maximal effect. A digest of the protocol: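 GH3.TRE-Luc cells, 4 h pre-plating; cpd + T3 1 nM final; 37 °C 23.5 h; CellTiter-Fluor 30 min; fluorescence read.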
Experiment [8] in a line: qHTS assay to identify small molecule antagonists of the estrogen receptor alpha (ER-alpha) signaling pathway - cell viability counter screen (AID 743074; calls by dose curve;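 also: HEK293 cells carrying ER-alpha-UAS-bla reporter stimulated with 17beta-estradiol; nearly all actives have a fitted effect of over 45% in size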; also: potency is read from the fitted curve at half-maximal effect).
Experiment [9] addresses Estrogen receptor (Homo sapiens) (UniProt P03372). The experiment is described as follows: qHTS assay to identify small molecule agonists of the estrogen receptor alpha (ER-alpha) signaling pathway (AID 743075; calls by dose curve;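 also: HEK293 GripTite cells with ER-alpha and UAS-driven beta-lactamase reporter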; also: potency is read from the fitted curve at half-maximal effect).
Experiment [10] has the same target. Description: qHTS assay to identify small molecule agonists of the estrogen receptor alpha (ER-alpha) signaling pathway using the BG1 cell line (AID 743079). Also: nearly all actives have a fitted effect of over 20% in size. Also: potency is read from the fitted curve at half-maximal effect.
Experiment [11] concerns the target Peroxisome proliferator-activated receptor gamma (Homo sapiens) (UniProt P37231). The experiment is described as follows: qHTS assay to identify small molecule agonists of the peroxisome proliferator-activated receptor gamma (PPARg) signaling pathway (AID 743094; active = well fitted activation curve with a large enough effect in the signal ratio in the repeat runs, not every such curve was filed as active; the % refers to the signal ratio). The method in brief:
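Agonist activity was taken from a beta-lactamase reporter (FRET substrate, 1 h at room temperature) in HEK293H cells carrying a PPARg UAS-bla construct. Compounds in DMSO were incubated 17 h at 37C after a 5 h cell pre-incubation.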

Experiment [12] addresses Nuclear receptor subfamily 1 group I member 2 (Homo sapiens) (UniProt O75469). Description: CYP3A4 induction through human pregnane X receptor (PXR) by small molecules, qHTS assay (AID 1346984). Also: nearly all actives have a fitted effect of over 40% in size. Also: potency is read from the fitted curve at half-maximal effect. A digest of the protocol: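 Read-out is luminescence after One-Glo addition, following a 3 hr, 37C incubation with Luciferin-IPA CYP3A4 substrate (3uM final). Before that, compounds were on DPX-2 cells (HepG2 co-transfected with PXR element plus CYP3A4-promoter luciferase) for 24 hr at 37C.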

Experiment [13] shares this target. Description: Human pregnane X receptor (PXR) activation by small molecules, qHTS assay (AID 1346985). Also: nearly all actives have a fitted effect of over 40% in size. Also: potency is read from the fitted curve at half-maximal effect. The method in brief:
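DPX-2 cells (HepG2 co-transfected with a PXR response element and a CYP3A4-promoter luciferase construct) were seeded at 2,000 per well, rested 5 hr at 37C, then exposed to DMSO-dissolved compounds for 24 hr. Activation was read as luciferase luminescence.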

Experiment [14] can be described thus: qHTS assay to test for compound auto fluorescence at 590 nm (red) in HepG2 cells (AID 720674). A digest of the protocol:
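Red autofluorescence (Ex/Em 540/590 nm, Rose Bengal sodium equivalents) was measured in HepG2 cells, 2,000 per well in MEM plus 10% FBS, plated overnight at 37 C. Readings were taken 1 hr after adding 23 nL compound or DMSO, at 37 C and 5% CO2.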

The nature of experiment [15]: qHTS assay to test for compound auto fluorescence at 590 nm (red) in HEK293 cells (AID 720679). A digest of the protocol:
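Red-channel autofluorescence (Ex/Em 540/590 nm; Rose Bengal sodium reference) was measured after overnight 37C, 5% CO2 exposure of attached HEK293 cells, 2,000 per well in medium with 10% dialyzed FBS.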

A short description of experiment [16]: qHTS assay to test for compound auto fluorescence at 535 nm (green) in HepG2 cell free culture (AID 720686).
The nature of experiment [17]: qHTS assay to identify small molecule antagonists of the glucocorticoid receptor (GR) signaling pathway - cell viability counter screen (AID 720693). Also: nearly all actives have a fitted effect of over 55% in size. Also: potency is read from the fitted curve at half-maximal effect.
For experiment [18], the system named is thyroid hormone receptor (rat, GH3 cells). Description: qHTS assay to identify small molecule agonists of the thyroid receptor (TR) signaling pathway (AID 743066; calls by dose curve; also: potency is read from the fitted curve at half-maximal effect).

Structures are written as SMILES. Records with an inconclusive call do not appear. Active and inactive are the calls of the source. Unless noted, calls follow the shape of the dose curve; as a rule, active = well fitted curve in the direction sought with a large enough effect in the repeat runs; inconclusive = weak or mixed curves; inactive = no such curve, though single readings can be large; an effect the other way counts as inactive or inconclusive.

Estrogen receptor (Homo sapiens), sequence (P03372 whole entry, looked up): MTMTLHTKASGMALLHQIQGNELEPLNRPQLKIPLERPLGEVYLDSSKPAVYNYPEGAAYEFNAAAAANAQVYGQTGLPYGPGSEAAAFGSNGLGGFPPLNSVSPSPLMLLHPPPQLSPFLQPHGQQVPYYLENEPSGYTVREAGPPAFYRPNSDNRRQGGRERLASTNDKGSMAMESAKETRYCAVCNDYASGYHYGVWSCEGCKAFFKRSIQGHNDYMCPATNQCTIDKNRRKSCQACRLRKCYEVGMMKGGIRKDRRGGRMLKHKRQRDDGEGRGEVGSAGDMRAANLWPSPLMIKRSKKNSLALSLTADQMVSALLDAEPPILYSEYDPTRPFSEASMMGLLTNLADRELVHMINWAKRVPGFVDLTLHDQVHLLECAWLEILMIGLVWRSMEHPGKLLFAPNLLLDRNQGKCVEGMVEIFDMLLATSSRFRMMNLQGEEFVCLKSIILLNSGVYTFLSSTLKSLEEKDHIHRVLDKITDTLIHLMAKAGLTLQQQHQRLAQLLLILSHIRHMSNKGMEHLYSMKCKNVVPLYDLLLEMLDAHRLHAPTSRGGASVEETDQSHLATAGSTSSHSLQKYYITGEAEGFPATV
Peroxisome proliferator-activated receptor gamma (Homo sapiens), sequence (P37231 whole entry, looked up): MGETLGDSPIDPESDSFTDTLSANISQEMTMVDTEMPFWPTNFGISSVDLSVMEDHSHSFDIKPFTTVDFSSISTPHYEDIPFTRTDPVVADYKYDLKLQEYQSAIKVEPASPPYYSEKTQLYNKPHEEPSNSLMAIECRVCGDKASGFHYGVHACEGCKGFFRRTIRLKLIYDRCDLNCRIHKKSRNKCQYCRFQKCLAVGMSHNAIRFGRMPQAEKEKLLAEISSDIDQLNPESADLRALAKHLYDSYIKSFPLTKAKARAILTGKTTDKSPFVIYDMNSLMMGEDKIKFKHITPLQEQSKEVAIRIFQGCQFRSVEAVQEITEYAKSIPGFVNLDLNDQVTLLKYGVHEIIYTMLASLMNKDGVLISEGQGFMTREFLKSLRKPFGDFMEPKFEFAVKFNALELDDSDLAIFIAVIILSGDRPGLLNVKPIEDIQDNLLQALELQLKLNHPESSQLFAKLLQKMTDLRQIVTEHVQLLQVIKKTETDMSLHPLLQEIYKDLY

For the compound `O=C1OC2(c3cc(Br)c(O)cc3Oc3c2cc(Br)c(O)[c]3[Hg])c2ccccc21` (stereo unspecified), the Potency entry in experiment [1], in experiment [2], in [3], in experiment [6], in [7] and in experiment [8] was “inactive” each time. For the same compound, the Potency entry in experiment [9], in experiment [10], in experiment [11], in experiment [12] and in [13] was “inactive” each time. Further, the Potency in experiment [4] is 10.1 µM (active); in experiment [5] it was 11.4 µM (active).
Regarding `CN1C(=O)CC(=O)N(c2ccccc2)c2cc(Cl)ccc21`, the Potency result in [1], in [2], in experiment [16], in [17], in experiment [5] and in experiment [7] was “inactive” in each case. Besides, the Potency result in [18], in [8], in experiment [9], in experiment [10], in [11] and in experiment [12] was “inactive” each time. Moreover, the outcome in experiment [14] and in experiment [15] was inactive.
`C[C@@H](Cc1ccccc1)N(C)C`: in experiment [14], the call was inactive. Moreover, the Potency entry in [2], in experiment [16], in [17], in [4], in [5] and in [6] was “inactive” each time. Also, the Potency result in experiment [7], in experiment [18], in experiment [8], in experiment [11], in [12] and in [13] was “inactive” in each case.
As to `CC(=O)[C@H]1CC[C@H]2[C@@H]3CC[C@@H]4C[C@H](O)CC[C@]4(C)[C@H]3CC[C@]12C`, the call in experiment [14] and in experiment [15] was inactive. The Potency result in experiment [16], in experiment [3], in experiment [17], in [4], in experiment [6] and in [18] was “inactive” in each case. Besides, the Potency result in experiment [8], in experiment [11], in experiment [12] and in experiment [13] was “inactive” in each case. In addition, the Potency in [9] was 26.8 µM [activator] (active); in experiment [10], 29.8 µM (active).
On to `O=C(OCCN1CCCCC1)C(O)(c1ccccc1)c1ccccc1`, for which the Potency entry in experiment [1], in experiment [2], in experiment [3], in [17], in experiment [4] and in experiment [5] was “inactive” in each case. The Potency result in [6], in [7], in experiment [18], in [8], in experiment [9] and in experiment [10] was “inactive” each time. Moreover, the Potency entry in experiment [11], in [12] and in [13] was “inactive” throughout. For the same compound, the compound was called inactive in [14] and in experiment [15].
As for `CN1CCCC(=C(c2cccs2)c2cccs2)C1`, the outcome in [14] and in experiment [15] was inactive. In addition, the Potency entry in experiment [2], in experiment [16], in [17], in experiment [5], in experiment [7] and in [18] was “inactive” in each case. In addition, the Potency result in experiment [8], in experiment [9], in [10], in [11], in experiment [12] and in [13] was “inactive” throughout.
As to `COc1ccc2c3c1O[C@H]1[C@@H](O)C=C[C@H]4[C@@H](C2)NCC[C@@]341`, the call in experiment [14] and in experiment [15] was inactive. In addition, the Potency entry in experiment [3], in experiment [17], in experiment [4], in experiment [5], in experiment [6] and in experiment [7] was “inactive” in each case. For the same compound, the Potency entry in experiment [18], in experiment [8], in experiment [9], in [10], in experiment [11] and in experiment [12] was “inactive” in each case. Moreover, in [13], the Potency result is “inactive”.
Regarding `CCCCCc1cc(O)c2c(c1)OC(C)(C)[C@@H]1CCC(C)=C[C@@H]21`, the result in experiment [14] and in experiment [15] was inactive. Moreover, the Potency entry in [16], in experiment [3], in [6], in experiment [8], in [9] and in experiment [12] was “inactive” throughout. For the same compound, the Potency in [17] was 23.9 µM (active); in experiment [5], 13.3 µM (active); in [7] it was 13.3 µM (active); in experiment [13], 7.94 µM (active).
Consider `C/C(=C\c1csc(C)n1)[C@@H]1C[C@@H]2O[C@]2(C)CCC[C@H](C)[C@H](O)[C@@H](C)C(=O)C(C)(C)[C@@H](O)CC(=O)O1`, for which the Potency result in experiment [1], in [2], in [3], in [17], in experiment [18] and in experiment [10] was “inactive” in each case. Also, the Potency entry in [11] and in [12] was “inactive” throughout. In addition, the compound was classed as inactive in experiment [14] and in experiment [15]. The Potency in experiment [4] is 0.0019 µM (active); in [5], 0.0024 µM (active); in experiment [7], 0.0038 µM (active); in experiment [13], 7.94 µM (active).
For the compound `COC(=O)[C@@H]1[C@H]2CC[C@@H](C[C@H]1OC(=O)c1ccccc1)N2C`, the Potency result in experiment [1], in [16], in [4], in experiment [5], in experiment [6] and in experiment [7] was “inactive” in each case. The Potency result in experiment [18], in experiment [8], in [9], in experiment [10], in experiment [11] and in experiment [12] was “inactive” each time. For the same compound, the Potency result in experiment [13] is “inactive”. Further, the outcome in [14] and in [15] was inactive.
On to `C[C@]12CC[C@H](O)C[C@H]1CC[C@@H]1[C@@H]2CC[C@]2(C)[C@@H](c3ccc(=O)oc3)C[C@H]3O[C@]132`, for which the Potency is 0.75 µM (active) in [1]; 2.68 µM (active) in experiment [17]; 7.5 µM (active) in experiment [4]; 13.3 µM (active) in experiment [5]; 1.34 µM (active) in [8]; 0.944 µM (active) in [10]. In addition, the Potency in [12] was 5.01 µM (active); in [13] it was 3.98 µM (active). Further, the result in [14] was inactive. The Potency result in experiment [2], in experiment [16], in experiment [3], in experiment [7], in experiment [18] and in [9] was “inactive” in each case.
As for `O=C(NC(=O)c1c(F)cccc1F)Nc1ccc(Cl)c(Oc2ncc(C(F)(F)F)cc2Cl)c1`, the outcome in experiment [14] and in [15] was inactive. The Potency result in experiment [2], in [17], in experiment [6], in experiment [18], in experiment [8] and in [9] was “inactive” throughout. For the same compound, the Potency entry in [10], in [11], in experiment [12] and in experiment [13] was “inactive” in each case.
Consider `Oc1ccc2c3c1O[C@H]1[C@@H](O)CC[C@@]4(O)[C@@H](C2)N(CC2CCC2)CC[C@]314`, for which the Potency entry in [1], in experiment [2], in experiment [16], in [3], in experiment [4] and in experiment [5] was “inactive” in each case. The Potency result in experiment [7], in experiment [18], in experiment [8], in [9], in [10] and in experiment [11] was “inactive” in each case. Further, the Potency result in [13] was “inactive”. Moreover, the compound was classed as inactive in experiment [14].
As to `c1ccc(C2(N3CCCC3)CCCCC2)cc1`, the Potency was 26.6 µM (active) in [1]; 5.31 µM (active) in [4]; 8.41 µM (active) in [5]; 16.8 µM (active) in [7]; 1.58 µM (active) in [12]; 5.01 µM (active) in [13]. The outcome in experiment [14] was inactive. In addition, the Potency entry in experiment [2], in experiment [16], in experiment [3], in experiment [8], in experiment [9] and in experiment [10] was “inactive” each time.
On to `COc1ccc(OC)c([C@@H](O)[C@H](C)N)c1`, for which the result in experiment [14] and in [15] was inactive. Further, the Potency entry in experiment [2], in experiment [16], in [3], in [4], in [5] and in experiment [6] was “inactive” throughout. Also, the Potency result in experiment [7], in [8], in experiment [9], in experiment [10], in experiment [11] and in [12] was “inactive” in each case. Further, the Potency entry in [13] was “inactive”. The Potency in experiment [18] was 29.8 µM (active).
